CCT modulator: cytosolic chaperonin activity modulation; purified chaperonin ATPase assay, HTRF ADP detection, 30 min; activity change, % (no concentration beside the values), hits read low; hit rate 0.3% among 360,000; in the data active means activity change below about -30%; further: on the % scale 0 is the no-effect control and ±100 the full control effect
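ATPase activity: ADP formed was measured by HTRF Transcreener (665/615 nm ratio) after 30 min at 37 deg C with 10 uM ATP. Compounds screened at one 76 uM concentration against 40 or 20 nM TRiC in Tris pH 7.4/KCl/MgCl2/DTT buffer.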
p53 reactivation: mutant p53 re-activation in reporter cells; AID 504706; H1299 p53-A138V BP100-luciferase reporter, luminescence, 24 h; Potency, µM (top dose mostly 92.2 µM), inactives show at the highest dose activity change, positive = activation, hits mostly activators; hit rate 0.063% among 320,000; further: potency means the concentration at half of the fitted maximal effect; % of control where 0% means no effect; nearly all actives have a fitted effect of over 45% in size
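H1299 (p53-null), stable ts p53-A138V + BP100-Luc; 1000 cells/well, Opti-MEM/10% FBS; cpd 4 pt, 1:5; 24 h, 37 deg C, 5% CO2; detection reagent 10 min RT; luminescence.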
ASM inhibitor: blocks human secretory acid sphingomyelinase; Potency, µM (highest dose often 57.5 µM), for the others: top-dose activity change, negative = inhibition, hits mostly inhibitors; hit rate 0.006% among 340,000; placental ASM, HMU-PC fluorogenic substrate, 60 min; P17405; further: potency means the concentration at half of the fitted maximal effect
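Fluorescence read-out (Ex 386 nm, Em 447 nm) after stopping the reaction at pH 10. Enzyme: ASM from human placenta; substrate HMU-PC0, 9 uM final; 60 min, 37 °C. Compound preincubation 10 min, ambient temperature.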
MmCpn inh: inhibitors of Methanococcus maripaludis chaperonin TRiC (MmCpn); purified Mm-Cpn ATPase, ADP Transcreener TR-FRET; Potency, µM (series often up to 76.9 µM), inactives show at the highest dose activity, negative = inhibition, hits mostly inhibitors; hit rate 0.031% among 330,000; further: potency means the concentration at half of the fitted maximal effect; on the % scale 0 is the no-effect control and ±100 the full control effect; nearly all actives have a fitted effect of over 80% in size
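Purified archaeal chaperonin (25 nM final) was preincubated with compound for 10 min at 37°C, then ATP (10 uM final) was added for 30 min at 37°C in Tris pH 7.4/KCl/MgCl2/DTT buffer. ADP was quantified by HTRF Transcreener TR-FRET.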
ALOX12 inh: inhibitors of human 12S-lipoxygenase ALOX12 | P18054 | purified 12hLO, xylenol orange hydroperoxide absorbance | Potency, µM (doses to about 108 µM), inactives show at the top dose activity change, negative = inhibition, most hits filed as inhibitors | hit rate 1.1% among 580,000 | AID 1671190; further: potency means the concentration at half of the fitted maximal effect; on the % scale 0 is the no-effect control and ±100 the full control effect
Target sequence (P18054 whole entry, looked up): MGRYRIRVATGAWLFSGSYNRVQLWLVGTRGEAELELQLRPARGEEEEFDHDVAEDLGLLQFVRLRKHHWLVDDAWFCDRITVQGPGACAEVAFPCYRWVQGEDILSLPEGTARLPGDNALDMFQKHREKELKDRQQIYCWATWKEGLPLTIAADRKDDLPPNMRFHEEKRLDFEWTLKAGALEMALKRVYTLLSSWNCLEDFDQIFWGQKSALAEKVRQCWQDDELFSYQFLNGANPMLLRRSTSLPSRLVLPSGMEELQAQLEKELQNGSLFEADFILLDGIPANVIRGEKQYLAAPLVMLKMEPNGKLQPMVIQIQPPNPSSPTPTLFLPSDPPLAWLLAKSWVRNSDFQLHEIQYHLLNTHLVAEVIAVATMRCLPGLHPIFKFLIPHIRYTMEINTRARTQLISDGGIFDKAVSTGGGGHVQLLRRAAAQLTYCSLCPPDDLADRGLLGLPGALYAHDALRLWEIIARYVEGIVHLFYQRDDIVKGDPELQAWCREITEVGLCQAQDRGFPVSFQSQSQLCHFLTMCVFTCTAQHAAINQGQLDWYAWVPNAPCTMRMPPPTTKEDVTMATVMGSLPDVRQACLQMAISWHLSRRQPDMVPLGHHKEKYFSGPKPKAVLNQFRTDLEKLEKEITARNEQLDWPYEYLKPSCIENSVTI
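Purified human 12hLO (150 nM final) in 25 mM Hepes, 0.01% Triton X-100, pH 7.0 was preincubated 15 min at room temperature with compound. Then 40 uM arachidonic acid was added, 30 min. Hydroperoxide was read by Fe-XO absorbance ratio 573/405 nm.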
PINK1 modulator: changes PINK1 expression. Potency, µM (series often up to 76.6 µM), without a hit: at the top dose activation (PINK1 increase), usual class: activators. PINK1 immunofluorescence, high-content cytometry, 24 h. hit rate 0.2% among 410,000; active means well fitted activation curve with a large enough effect; inconclusive means small, poorly fitted or top-dose-only effect; cell line not stated here; further: potency means the concentration at half of the fitted maximal effect; % of control where 0% means no effect; nearly all actives have a fitted effect of over 65% in size
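Stable cell line, 250 cells/well, 12 h attachment; compounds pinned at 5 concentrations, 24 h; CCCP control. Fixed with nuclear dye, primary antibodies 12 h at 10 degrees C, secondary plus cell stain; laser-scanning cytometer read.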
* marks the source's active call; other numbers are inactive results; ! = a repeat was not active; [ ] = another dose, or the depositor's remark. Rows were chosen to be rich in hits. Some 1.4% of all compounds tested hit in one or more screens of this group. Unless noted, the call rests on the fitted dose curve; in most records, active means well fitted curve in the direction sought with a large enough effect; inconclusive means small, poorly fitted or top-dose-only effect, or another doubt; inactive means no such curve, though single readings can be large; an effect the other way counts as inactive or inconclusive.

Screening O=C(NC(=S)Nn1cnnc1)c1ccccc1 returned CCT modulator 2, p53 reactivation 10%, ASM inhibitor 0%, MmCpn inh 0%, ALOX12 inh 35µM* and PINK1 modulator 0%.
`Cc1cc(C)nc(NS(=O)(=O)c2ccc(NC(=O)c3cc(-c4ccccc4)nc4ccccc34)cc2)n1` gave CCT modulator 1, p53 reactivation -18%, ASM inhibitor 36%, MmCpn inh -4%, ALOX12 inh 0% and PINK1 modulator -1%.
O=C1C=C(c2cccc(Cl)c2O)C[C@@H](c2ccc(Cl)cc2)C1 was read as CCT modulator 0, p53 reactivation -11%, ASM inhibitor -22%, MmCpn inh -9%, ALOX12 inh 11µM* and PINK1 modulator inconclusive.
Screening COc1ccc(CN2C(=O)c3cccnc3C2Nc2ccc(OC)c(Cl)c2)cc1 (configuration not stated) returned CCT modulator -71*, p53 reactivation -1%, ASM inhibitor -2%, MmCpn inh -11%, ALOX12 inh inconclusive and PINK1 modulator -3%[38.3 µM].
CN(C)CCCNC(=O)Cn1ccc2ccc(Br)cc21 was read as ALOX12 inh 16%.
Screening COc1ccc(C2NCCc3c2[nH]c2ccccc32)cc1CSc1nc2ccccc2s1 (configuration not stated) returned CCT modulator 0, p53 reactivation -20%, ASM inhibitor -19%, MmCpn inh -5%, ALOX12 inh 32µM* and PINK1 modulator -3%.
For S=C(Nc1ccccn1)NC1CCCCC1 the results were CCT modulator 1, p53 reactivation 3%, ASM inhibitor -3%, MmCpn inh -3%, ALOX12 inh 22µM* and PINK1 modulator 3%.
O=C(CSc1nnnn1-c1ccc(F)cc1)c1ccc(O)c(O)c1 was read as CCT modulator -1, p53 reactivation 6%, ASM inhibitor -5%, MmCpn inh -2%, ALOX12 inh 14µM* and PINK1 modulator -1%.
For O=Cc1cc2ccc(Br)cc2[nH]1 the results were ALOX12 inh -24%.
For O=C(Nc1ccccc1C(=O)O)c1cccc(NC(=O)c2ccccc2Br)c1 the results were CCT modulator -1, ASM inhibitor 8%, MmCpn inh 3%, ALOX12 inh inconclusive and PINK1 modulator 4%.
For CCOC(=O)C1(Cc2ccccc2C(F)(F)F)CCN(Cc2ccccn2)CC1 the results were ALOX12 inh 16µM*.
Screening CNC(=O)[C@@H](c1ccccc1F)N1CCC[C@H]1C(=O)NC1CC1 returned ALOX12 inh 25µM*.
`CC(C)CCC(CCNC(C)c1cccs1)C1CCOC(C)(C)C1` (configuration not stated) gave ALOX12 inh 1.8µM*.
Screening N#CCCn1cc(C(=O)CN2C(=O)NC(Cc3c[nH]c4ccccc34)C2=O)c2ccccc21 (configuration not stated) returned ALOX12 inh -23%.
Screening CNC(=O)[C@H]1C[C@H](Oc2ccccc2)CN1Cc1ccc(F)c(F)c1 returned ALOX12 inh 37%.
Screening CCCN1C(=O)S/C(=C/c2ccc(N3CCOCC3)o2)C1=O returned CCT modulator 1, p53 reactivation -14%, ASM inhibitor -12%, MmCpn inh -1%, ALOX12 inh inconclusive and PINK1 modulator 40µM*.
For O=C(CSc1nccn2nc(-c3cccc4ccccc34)cc12)NCc1ccc(F)cc1 the results were ALOX12 inh 5%.
For COc1ccc(C2C(C#N)=C(N)Oc3cc4c(cc32)OCO4)cc1 (configuration not stated) the results were CCT modulator -2, p53 reactivation 2%, ASM inhibitor 59%, MmCpn inh 0%, ALOX12 inh 13µM* and PINK1 modulator -7%[38.3 µM].
For CC(NC(=S)NCCc1ccccc1)C(c1cccs1)N1CCN(Cc2ccccc2)CC1 (configuration not stated) the results were CCT modulator 1, p53 reactivation 17%, ASM inhibitor 2%, MmCpn inh 1%, ALOX12 inh inconclusive and PINK1 modulator 16µM*.
O=C(Cn1cc(SCc2ccc(F)cc2)c2ccccc21)N1CCOCC1 was read as CCT modulator -1, p53 reactivation 28µM*, ASM inhibitor -1%, MmCpn inh 5%, ALOX12 inh -22% and PINK1 modulator 1%.
`CC(=O)Nc1ccc(CNc2nc(NC(C)C)nc3cc(-c4ccccc4)sc23)cc1` gave CCT modulator -2, ALOX12 inh 45µM* and PINK1 modulator -1%.
`COc1ccc(Oc2c(C)oc3cc(OCC(=O)NCc4ccco4)ccc3c2=O)cc1` gave ALOX12 inh 3%.
C=C(C)[C@@H]1CCC2(C(=O)OC)CC[C@]3(C)C(CCC4[C@@]5(C)C/C(=C\c6ccccc6)C(=O)C(C)(C)C5CC[C@]43C)C12 (some centres not stated) was read as ALOX12 inh -1%.
`COc1ccc(NC(=O)CN(C)C(=O)c2cc(-c3ccco3)nc3ccccc23)cc1` gave CCT modulator -6, p53 reactivation -1%, MmCpn inh -6%, ALOX12 inh inconclusive and PINK1 modulator -8%.
Cc1cc(F)ccc1S(=O)(=O)Nc1ccc(C(=O)N2CCCCCC2)cc1 was read as CCT modulator 0, p53 reactivation 0%, ASM inhibitor 2%, MmCpn inh -1%, ALOX12 inh 1% and PINK1 modulator 1%.
Cc1ccc(CN(CCN(C)C)C(=O)c2cccc(C#N)c2)o1 was read as ALOX12 inh 1%.
For CCOC(=O)C1(Cc2ccccc2C(F)(F)F)CCN(CCCn2cccn2)CC1 the results were CCT modulator -2, p53 reactivation -4%, ASM inhibitor 3%, MmCpn inh 2%, ALOX12 inh -15% and PINK1 modulator -2%.
COc1ccc(C)cc1-n1c(-c2ccncc2)n[nH]c1=S was read as CCT modulator 0, p53 reactivation 4%, ASM inhibitor -1%, MmCpn inh 1%, ALOX12 inh -9% and PINK1 modulator 1%.
Screening CCN(Cc1ccc(OC)c(F)c1)C(=O)CN1CCC(c2nc3ccccc3s2)CC1 returned ALOX12 inh 16%.
Screening Cc1ccc(O)c(NC(=O)c2cccc(S(=O)(=O)N3CCCCC3)c2)c1 returned CCT modulator -1, p53 reactivation 12%, ASM inhibitor -1%, MmCpn inh 0%, ALOX12 inh 7% and PINK1 modulator -2%.
For CCN(CC)CCOc1ccc2c(c1)C(=O)c1cc(OCCN(CC)CC)ccc1-2 the results were ALOX12 inh 22µM*!.
